# Results taken from PubChem BioAssay AID743145 (Broad Institute, 2013).
# Measured potencies and affinities stand elsewhere. Unmarked numbers belong to inactive results. No rule for the calls is given here.
# Assay: cytotoxicity in COV434 cells, dose response, cytotoxicity control for PAX8 inhibitor project, cell-based, plate reader, dry powder, SA7 (AID 743145)
# Conditions: series mostly up to 35 µM; activity change, negative = cytotoxicity: at the top concentration
row,Compound,"activity change, negative = cytotoxicity"
1,C[C@@H]1CN([C@@H](C)CO)S(=O)(=O)c2ccc(C#C[C@@H](C)O)cc2O[C@H]1CN(C)Cc1ccc(-c2ccccc2)cc1,-5.91%
2,N#C[C@@H]1[C@@H](c2ccc(-c3ccccc3F)cc2)[C@@H](CO)N1C(=O)C1CCC1,-6.05%
3,C[C@H](CO)N1C[C@H](C)[C@@H](CN(C)S(=O)(=O)c2ccc(-c3ccccc3)cc2)OCc2cn(nn2)CCCC1=O,5.76%
4,C[C@H]1CN([C@@H](C)CO)C(=O)Cc2cc(NC(=O)NC3CCCCC3)ccc2O[C@@H]1CN(C)Cc1ccc(-c2ccccc2)cc1,22.3%
5,O=C1/C(=C/c2cccc(Br)c2)SC(=S)N1CCC(=O)N(CCO)c1ccccc1,-46.1% [at 50 µM]
6,COc1ccc(S(=O)(=O)Nc2ccc3c(c2)CC(=O)N([C@@H](C)CO)C[C@@H](C)[C@@H](CN(C)Cc2ccc(-c4ccccc4)cc2)O3)cc1,-5.13%
7,O=C(CN1C(=O)c2ccccc2S1(=O)=O)c1ccccc1Cl,-6.49% [at 50 µM]
8,O=C(CN1C(=O)c2ccccc2S1(=O)=O)c1ccc(Cl)cc1Cl,8.31% [at 50 µM]
9,COc1ccc(S(=O)(=O)N2CCCCN3[C@H](CO)[C@H](c4ccc(C#CC(C)C)cc4)[C@H]3C2)cc1,17.6%
10,COc1cccc(C#Cc2ccc([C@H]3[C@@H](C#N)N(C(=O)c4ccccn4)[C@@H]3CO)cc2)c1,-14.5%
11,N#C[C@H]1[C@@H](c2ccc(C#CC3CCCCC3)cc2)[C@@H](CO)N1S(=O)(=O)c1ccccc1,-24.8%
12,CCc1cnc(N2[C@@H](C#N)[C@@H](c3ccc(C#CC(C)C)cc3)[C@@H]2CO)s1,5.79%
13,CC(=O)N1CCOc2ccc(S(=O)(=O)N3CCN(c4cccc(C(F)(F)F)c4)CC3)cc21,-13.7% [at 50 µM]
14,Cc1ccccc1OCC(=O)Nc1cccc(C(=O)O)c1,7.84% [at 50 µM]
15,C[C@H](CO)N1C[C@H](C)[C@H](CN(C)C(=O)Nc2ccc(-c3cccs3)cc2)OCc2cnnn2CCCC1=O,3.45%
16,O=C(NCCc1ccccc1)c1ccc2c(c1)OCCCO2,-23.6% [at 50 µM]
17,COC(=O)[C@@]1(CCS(=O)(=O)c2ccccc2)N=C(c2ccc(OCCCO)cc2)O[C@H]1c1ccccc1,-28.9% [at 50 µM]
18,COc1ccc(S(=O)(=O)Nc2ccc3c(c2)CC(=O)N([C@@H](C)CO)C[C@H](C)[C@@H](CN(C)Cc2ccc(C(F)(F)F)cc2)O3)cc1,-2.58%
19,COc1cccc(-c2ccc([C@H]3[C@@H](CO)N(C(=O)Cc4ccccc4)[C@H]3C#N)cc2)c1,-16.2%
20,COc1cccc(C#Cc2ccc([C@@H]3[C@@H](C#N)N(C(=O)C4CCCC4)[C@@H]3CO)cc2)c1,-18%
21,O=C1/C(=C/c2ccccc2)SC(=S)N1CC(=O)N1CCCCC1c1cccnc1 (stereo unspecified),-3.46% [at 50 µM]
22,C[C@H](CO)N1C[C@H](C)[C@@H](CN(C)Cc2ccc(-c3ccccc3)cc2)Oc2ccc(NC(=O)C3CC3)cc2CC1=O,23.2%
23,O=C(CCS(=O)(=O)c1ccccc1)Nc1nc2ccc(F)cc2s1,7.63% [at 50 µM]
24,C[C@H]1CN([C@@H](C)CO)C(=O)CCCn2nncc2CO[C@@H]1CN(C)C(=O)Nc1ccc(-c2cccs2)cc1,0.845%
25,C[C@@H]1CN([C@H](C)CO)C(=O)CCCn2cc(nn2)CO[C@H]1CN(C)C(=O)Nc1ccc(-c2cccs2)cc1,3.8%
26,COc1cccc(C#Cc2ccc([C@@H]3[C@@H](C#N)N(C(=O)C4CCCCC4)[C@H]3CO)cc2)c1,-26.6%
